Only a sample is shown.
aSyn UTR act = Activators via SNCA 5'UTR binding, MLPCN; AID 1814; alpha-synuclein 5'UTR reporter, activators screen; activity score, % (tested at 7.5 µM), hits read low; 300,000 tested, 7.1% active; in the data active = activity score below about -60%
A number is an active result; n = inactive.

SMILES	aSyn UTR act
O=C1CCCCCN1Cc1nnc(SCc2nc3ccccc3s2)n1-c1ccccn1	-109
N#C/C(=C\c1ccccc1[N+](=O)[O-])c1nc(C2CC2)cs1	-264
CCOC(=O)c1csc(NC(=O)c2cc3ccccc3o2)n1	-125.2
CCN(CC)C(=O)c1cc2c(=O)n3ccccc3nc2s1	-125.3
O=C(c1cc(COc2c(F)cccc2F)on1)N1C[C@H]2CC[C@H]1C2	-113.8
CC(=O)N1CC(=O)N=C1SCC(=O)Nc1nc(C)c(-c2ccccc2)s1	-78.9
O=C(Cc1csc(NC(=O)Nc2ccc(Cl)cc2)n1)NC1CCCC1	-91.4
COc1ccc(-n2cnc3sc(-c4ccccc4)cc3c2=O)cc1	-118.5
COc1ccc(NC(=O)CN2CCCCC2)c([N+](=O)[O-])c1	-98
CCCOc1ccc(CNC(=O)Cc2cccs2)cc1	-98
CCCCCCCCCn1c2c(c(=N)c3c1CCC3)CCCC2	n
CCC(Sc1nnnn1C)C(=O)Nc1ccc(C(C)=O)cc1 (stereo not drawn)	-73.4
Cc1nc2cc(NC(=O)c3ccc([N+](=O)[O-])s3)ccc2s1	n
Nc1c(C(=O)c2ccccc2)sc2nsc(SCCN3CCOCC3)c12	-157.1
CCN(c1ccccc1)S(=O)(=O)c1ccc(C(=O)Nc2ccccn2)cc1	-76
C#CCn1cnc2c(cnn2-c2ccc(C)c(C)c2)c1=O	-107.5
CCOC(=O)C1(Cc2cccc(OC)c2)CCN(Cc2cccc(OCC)c2O)CC1	-69
O=C(c1ccc2c(c1)OCCCO2)c1cccs1	-118
CC(=O)Cc1nsc(NC(=O)c2cccs2)n1	-67
Cn1c(O)c(N=NC(=S)Nc2ccccc2F)c2cc(S(=O)(=O)N3CCOCC3)ccc21	n
COc1ccccc1C(=O)Nc1ccc2c(C)cc(=O)oc2c1	-153.9
Cc1ccccc1OCC(=O)Nc1ccc2c(c1)OCO2	-140
Cc1ccc(-c2cc(C(=O)NCc3ccco3)no2)cc1	-154
O=C(/C=C/c1cccc(Cl)c1)Nc1ncccn1	-76
COc1ccc(C2=CC(c3sccc3C)n3nnnc3N2)cc1 (stereo not drawn)	-130
SMILES	aSyn UTR act
N#Cc1cc2cc3c(cc2nc1SCC(=O)N1CCCC1)OCCO3	-85
Cc1ccc2nc(-c3ccc(NC(=O)CN(c4ccccc4C)S(C)(=O)=O)cc3)sc2c1	-164.2
COc1ccc(NC(=O)c2cc3c(-c4ccc(OC)c(OC)c4)nn(C)c3s2)cc1OC	-70
CC(=O)c1ccc(NC(=O)c2cc(C)nc3ccccc23)cc1	-101.0
CCN1CCN(Cc2ccc(NC(=O)c3ccc(C)c(NC(=O)c4ccno4)c3)cc2C(F)(F)F)CC1	n
COc1cc(C=O)ccc1Oc1nnnn1-c1ccc(C(N)=O)cc1	-68
CCOC(=O)c1c(C)[nH]c(N=Nc2ccccc2)c1C	-143
COc1cc(-c2nc3ccccc3s2)ccc1O	-221.7
Cc1ccc(/C=C/C(=O)c2ccccc2O)cc1	-121
c1ccc(N2CCN(c3nc4ccccc4[nH]3)CC2)nc1	-136
COc1ccccc1C(=O)N/N=C/c1ccc2c(c1)OCO2	-173
CC(/C=C/c1ccccc1F)=N\NC(=O)c1cccc(F)c1	-139.4
COC(=O)c1ccc(NC(=O)Nc2ccc(F)cc2)cc1	-141
CCOC(=O)c1sc(=NC(=O)c2ccc(F)cc2)n(C)c1C	-104
O=C(Nc1cccnc1)Nc1ccc(Br)cc1Cl	-68.1
C=CCSc1n[nH]c(-c2ccc(OCCC)cc2)n1	-164.3
Cc1ccc(Cl)cc1Nc1nc(-c2sc(NC(=O)c3ccccc3)nc2C)cs1	-94
COc1ccccc1/C=C/C=N/Nc1cccc(C(=O)O)c1	-119
CC(=Nc1cc(C(=O)c2ccccc2)ccc1N)C1=C(O)CC(C)(C)CC1=O	-76.4
COc1cccc(NC(=S)N2CCC(c3ccc(C)cc3)C2)c1 (stereo not drawn)	-66.3
C=CCn1c(=O)c(C(=O)Nc2ccccc2S(N)(=O)=O)c(O)c2ccccc21	-156
Cc1cc(/C=C(\C#N)C(=O)NC2CCCCCC2)c(C)n1C	-74
COc1ccc(CNC(=O)c2nc(S(=O)(=O)Cc3ccccc3)ncc2Cl)cc1	n
O=C(CN1CCC(NC(=O)c2cccc(F)c2)CC1)Nc1ccc(Br)cc1	n
O=C(OC(c1ccccc1)c1nccc2ccccc12)c1cccc([N+](=O)[O-])c1 (stereo not drawn)	-78.7
SMILES	aSyn UTR act
Oc1ccc(C2C(c3ccccc3)=NN=C(c3ccc(Cl)cc3)N2O)c(O)c1 (stereo not drawn)	-72
O=C(NC(=S)Nc1nc2ccc(F)cc2s1)c1ccco1	-171
COc1ccccc1-c1nc(-c2ccncc2)no1	-122.6
CC(=O)c1ccc(NC(=O)c2cc(Cl)sc2Cl)cc1	-156
COc1ccccc1NC(=O)c1ccc2nc(C)sc2c1	-104.6
CC(C)N1C(=O)CC(Nc2ccc(N3CCOCC3)cc2)C1=O (stereo not drawn)	-145
O=C(Nc1ccc2c(c1)OCCO2)c1cccc2nc3ccccc3nc12	n
COc1ccccc1N1CCN(/N=C/c2ccc(C(=O)O)cc2)CC1	-128.5
Cc1ccc(C(=O)NC(=S)Nc2cc(-c3nc4ccccc4s3)ccc2C)cc1	-95.1
CCc1nnc(NC(=O)C2Cc3ccccc3CN2S(=O)(=O)c2c(C)c(C)cc(C)c2C)s1 (stereo not drawn)	-104
Cc1ccc(-c2cn(-c3ccccc3)c(=S)[nH]2)cc1C	-93.9
Brc1ccc(-c2cnc(-c3cccs3)o2)cc1	-171
O=C(NCCCO)c1cc2c(cn1)[nH]c1ccccc12	-104
Cc1nc(NC(=O)c2csc3ccccc23)sc1C	-141
Cc1ccc(NC(=O)C2COc3ccccc3O2)nc1 (stereo not drawn)	-106
CN(CC(=O)N1CCCCCC1)S(=O)(=O)c1ccccc1	-68
O=C(NCc1cccnc1)Nc1ccc2c(c1)OCO2	-63.2
Fc1ccc(CSc2nc3ccccc3[nH]2)cc1	-155
Clc1cccc(/C=N/Nc2nc(Cl)nc3ccccc23)c1	-171.6
Cc1cc(C)n(-c2ccc(C(=O)Nc3nc4ccccc4s3)cc2)n1	-97.3
Cc1oc(-c2ccccc2)nc1C(=O)Nc1nccs1	-117
O=C1c2ccccc2S(=O)(=O)c2cc(N3CCC4(CC3)OCCO4)ccc21	-118
COc1ccc(NC(=O)C(=O)Nc2cccc3cccnc23)cc1OC	-114.0
N/C(=N\OC(=O)COc1ccccc1)c1cccnc1	-113
CS(=O)(=O)N1CCN(c2ccc(NC(=O)c3ccccc3)cc2)CC1	-123.5
SMILES	aSyn UTR act
CC(C)C/C=C1\CCc2c([nH]c3ccccc23)C1=O	-229
O=C(CSc1nnc(-c2ccc(F)cc2)o1)N1CCCCC1	-88
O=C(OCC(=O)N1CCOCC1)c1ccccc1Cc1ccccc1	-183
CN(C)c1ccc(/C=N/NC(=O)c2ccccc2Cl)cc1	-125
N/C(=N\OC(=O)c1ccccc1Br)c1ccc([N+](=O)[O-])cc1	-103
Cc1cc(Br)ccc1OCC(=O)NC1CCCC1	-66.3
COc1ccc2cc3c(N)nn(C(=O)c4ccccc4Cl)c3nc2c1	n
CC(=O)Oc1ccccc1/C=C/c1nc2ccccc2c(=O)o1	n
Cc1ccc(C(=O)CC(=O)c2ccc(C)cc2O)cc1	-94.8
CCc1nc2ccc(C(=O)NCCc3ccco3)cc2nc1CC	-63

Screening results from PubChem.
